Measured values as given in the supplement of paper PMC10849652.
About 8,800 targets were measured; listed, in parts, are those with a hit and a random draw of the rest. About 0.5% of all pairs of compound and target were hits. Values without a mark were called inactive.

Tests used:
Assay in all cases: log2 fold change, soluble protein after heating vs DMSO (PISA); higher = thermal stabilisation; K562 lysate, 10 uM; active = over 0.2 and 3.5 SD of the protein, either way, in both replicates (recomputed)
[1] = compound: CC[C@@H]1C(=O)N(C)c2cnc(Nc3ccc(C(=O)NC4CCN(C)CC4)cc3OC)nc2N1C1CCCC1
Summary of the method: (§1)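 Log-two fold change in thermal stability relative to solvent controls is reported from duplicates. For each sample, crude K562 extract from dounce-homogenised pellets in PBS pH 7.4 with 1 mM MgCl2, at 1 mg/mL protein, was treated with 10 μM compound for 30 min. Aliquots heated for 3 min across 48°C-58°C were pooled, brought to 0.5% NP-40 at 4°C and cleared at 21,000xg for 90 min. The supernatant was quantified by TMTpro 16plex LC-MS/MS with channel sums equalised.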

encorafenib = compound: COC(=O)N[C@@H](C)CNc1nccc(-c2cn(C(C)C)nc2-c2cc(Cl)cc(NS(C)(=O)=O)c2F)n1 [encorafenib]
Summary of the method: as §1

[2] = compound: COC(=O)[C@H](CCSC)NC(=O)C1=C(C=C(C=C1)NC[C@H](CS)N)C2=CC=CC=C2
Summary of the method: as §1

[3] = compound: CCCS(=O)(=O)Nc1ccc(F)c(C(=O)c2c[nH]c3ncc(Cl)cc23)c1F
Summary of the method: as §1

barasertib = compound: CCN(CCCOc1ccc2c(Nc3cc(CC(=O)Nc4cccc(F)c4)[nH]n3)ncnc2c1)CCOP(=O)(O)O [barasertib]
Summary of the method: as §1

volasertib = compound: CC[C@@H]1C(=O)N(C)c2cnc(Nc3ccc(C(=O)N[C@H]4CC[C@H](N5CCN(CC6CC6)CC5)CC4)cc3OC)nc2N1C(C)C [volasertib]
Summary of the method: as §1

[4] = compound: CCn1c(C(=O)N(C2CC2)C2CC2)cc2c3c(ncn3C)c(Nc3cc(C)n(C)n3)nc21
Summary of the method: as §1

[5] = compound: CCn1cc(-c2ccnc3[nH]c(-c4cccc(CN(C)C)c4)cc23)c(-c2ccc(NC(=O)N(C)C)cc2)n1
Summary of the method: as §1

[6] = compound: CN1CCC(CNc2ccc3ncc(-c4cccc(OC(F)(F)F)c4)n3n2)CC1
Summary of the method: as §1

saracatinib = compound: CN1CCN(CCOc2cc(OC3CCOCC3)c3c(Nc4c(Cl)ccc5c4OCO5)ncnc3c2)CC1 [saracatinib]
Summary of the method: as §1

sotrastaurin = compound: CN1CCN(c2nc(C3=C(c4c[nH]c5ccccc45)C(=O)NC3=O)c3ccccc3n2)CC1 [sotrastaurin]
Summary of the method: as §1

alvocidib = compound: CN1CC[C@H](c2c(O)cc(O)c3c(=O)cc(-c4ccccc4Cl)oc23)[C@H](O)C1 [alvocidib]
Summary of the method: as §1

Tubastatin A = compound: CN1CCc2c(c3ccccc3n2Cc2ccc(C(=O)NO)cc2)C1 [Tubastatin A]
Summary of the method: as §1

[7] = compound: CNC(=O)C1=CC=CC=C1NC2=NC(=NC=C2Cl)NC3=C(C=C(C=C3)N4CCOCC4)OC
Summary of the method: as §1

[8] = compound: CNc1nc(-c2ccc3c(N)n[nH]c3c2)cc(N2C[C@@H](C(=O)NC3CCCCC3)CC[C@H]2C)n1
Summary of the method: as §1

alisertib = compound: COc1cc(Nc2ncc3c(n2)-c2ccc(Cl)cc2C(c2c(F)cccc2OC)=NC3)ccc1C(=O)O [alisertib]
Summary of the method: as §1

[9] = compound: COc1cc2nc(-c3cc(F)ccc3O)nc(N[C@@H]3CNC[C@H]3C(C)(C)O)c2cc1OC
Summary of the method: as §1

gefitinib = compound: COc1cc2ncnc(Nc3ccc(F)c(Cl)c3)c2cc1OCCCN1CCOCC1 [gefitinib]
Summary of the method: as §1

vemurafenib = compound: CCCS(=O)(=O)Nc1ccc(F)c(C(=O)c2c[nH]c3ncc(-c4ccc(Cl)cc4)cc23)c1F [vemurafenib]
Summary of the method: as §1

defactinib = compound: CNC(=O)c1ccc(Nc2ncc(C(F)(F)F)c(NCc3nccnc3N(C)S(C)(=O)=O)n2)cc1 [defactinib]
Summary of the method: as §1

Chain of UniProt Q5JRK9 (Q5JRK9 whole entry, looked up): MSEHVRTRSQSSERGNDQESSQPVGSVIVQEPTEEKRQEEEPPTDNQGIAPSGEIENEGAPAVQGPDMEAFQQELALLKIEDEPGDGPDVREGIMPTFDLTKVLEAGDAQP
Chain of UniProt Q13415 (Q13415 whole entry, looked up): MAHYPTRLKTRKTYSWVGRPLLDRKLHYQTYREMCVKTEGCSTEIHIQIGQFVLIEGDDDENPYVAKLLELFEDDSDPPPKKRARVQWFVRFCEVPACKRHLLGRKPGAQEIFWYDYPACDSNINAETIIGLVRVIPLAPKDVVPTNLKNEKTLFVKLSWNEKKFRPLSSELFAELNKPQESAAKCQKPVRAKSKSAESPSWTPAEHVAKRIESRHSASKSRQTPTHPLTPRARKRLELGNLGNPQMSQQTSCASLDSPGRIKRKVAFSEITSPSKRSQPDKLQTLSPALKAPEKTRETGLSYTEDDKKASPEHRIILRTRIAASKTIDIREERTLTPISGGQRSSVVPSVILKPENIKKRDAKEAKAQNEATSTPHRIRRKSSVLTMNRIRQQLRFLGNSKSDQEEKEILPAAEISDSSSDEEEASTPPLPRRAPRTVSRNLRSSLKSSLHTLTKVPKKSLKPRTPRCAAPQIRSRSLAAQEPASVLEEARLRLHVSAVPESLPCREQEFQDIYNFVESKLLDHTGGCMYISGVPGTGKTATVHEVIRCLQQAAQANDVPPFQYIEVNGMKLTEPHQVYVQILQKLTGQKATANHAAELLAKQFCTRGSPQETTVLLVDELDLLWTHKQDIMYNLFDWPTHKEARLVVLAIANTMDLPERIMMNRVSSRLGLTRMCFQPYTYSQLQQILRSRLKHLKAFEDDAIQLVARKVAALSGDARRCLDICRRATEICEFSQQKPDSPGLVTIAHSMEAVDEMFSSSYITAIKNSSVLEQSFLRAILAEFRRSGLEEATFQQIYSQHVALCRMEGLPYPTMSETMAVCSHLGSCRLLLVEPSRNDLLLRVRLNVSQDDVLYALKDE
Chain of UniProt Q8NE18 (Q8NE18 whole entry, looked up): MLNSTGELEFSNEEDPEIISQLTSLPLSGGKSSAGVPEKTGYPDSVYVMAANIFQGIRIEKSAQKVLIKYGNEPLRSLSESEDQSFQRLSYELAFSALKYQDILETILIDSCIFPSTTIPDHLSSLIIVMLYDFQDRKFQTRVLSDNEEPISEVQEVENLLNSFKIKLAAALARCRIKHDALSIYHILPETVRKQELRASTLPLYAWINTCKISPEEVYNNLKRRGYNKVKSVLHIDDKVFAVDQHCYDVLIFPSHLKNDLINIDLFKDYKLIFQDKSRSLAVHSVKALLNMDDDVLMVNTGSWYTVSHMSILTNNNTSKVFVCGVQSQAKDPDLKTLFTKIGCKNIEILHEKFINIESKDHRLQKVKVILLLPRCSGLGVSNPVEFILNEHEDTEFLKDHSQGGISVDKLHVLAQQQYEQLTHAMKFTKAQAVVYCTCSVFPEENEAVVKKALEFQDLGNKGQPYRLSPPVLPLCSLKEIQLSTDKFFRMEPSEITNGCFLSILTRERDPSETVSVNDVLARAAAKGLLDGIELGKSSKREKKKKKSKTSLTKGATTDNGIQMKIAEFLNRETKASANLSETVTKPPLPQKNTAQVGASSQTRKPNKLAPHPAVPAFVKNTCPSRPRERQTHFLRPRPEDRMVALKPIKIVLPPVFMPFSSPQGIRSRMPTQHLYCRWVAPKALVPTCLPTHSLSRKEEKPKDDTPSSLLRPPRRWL
Chain of UniProt P48552 (P48552 whole entry, looked up): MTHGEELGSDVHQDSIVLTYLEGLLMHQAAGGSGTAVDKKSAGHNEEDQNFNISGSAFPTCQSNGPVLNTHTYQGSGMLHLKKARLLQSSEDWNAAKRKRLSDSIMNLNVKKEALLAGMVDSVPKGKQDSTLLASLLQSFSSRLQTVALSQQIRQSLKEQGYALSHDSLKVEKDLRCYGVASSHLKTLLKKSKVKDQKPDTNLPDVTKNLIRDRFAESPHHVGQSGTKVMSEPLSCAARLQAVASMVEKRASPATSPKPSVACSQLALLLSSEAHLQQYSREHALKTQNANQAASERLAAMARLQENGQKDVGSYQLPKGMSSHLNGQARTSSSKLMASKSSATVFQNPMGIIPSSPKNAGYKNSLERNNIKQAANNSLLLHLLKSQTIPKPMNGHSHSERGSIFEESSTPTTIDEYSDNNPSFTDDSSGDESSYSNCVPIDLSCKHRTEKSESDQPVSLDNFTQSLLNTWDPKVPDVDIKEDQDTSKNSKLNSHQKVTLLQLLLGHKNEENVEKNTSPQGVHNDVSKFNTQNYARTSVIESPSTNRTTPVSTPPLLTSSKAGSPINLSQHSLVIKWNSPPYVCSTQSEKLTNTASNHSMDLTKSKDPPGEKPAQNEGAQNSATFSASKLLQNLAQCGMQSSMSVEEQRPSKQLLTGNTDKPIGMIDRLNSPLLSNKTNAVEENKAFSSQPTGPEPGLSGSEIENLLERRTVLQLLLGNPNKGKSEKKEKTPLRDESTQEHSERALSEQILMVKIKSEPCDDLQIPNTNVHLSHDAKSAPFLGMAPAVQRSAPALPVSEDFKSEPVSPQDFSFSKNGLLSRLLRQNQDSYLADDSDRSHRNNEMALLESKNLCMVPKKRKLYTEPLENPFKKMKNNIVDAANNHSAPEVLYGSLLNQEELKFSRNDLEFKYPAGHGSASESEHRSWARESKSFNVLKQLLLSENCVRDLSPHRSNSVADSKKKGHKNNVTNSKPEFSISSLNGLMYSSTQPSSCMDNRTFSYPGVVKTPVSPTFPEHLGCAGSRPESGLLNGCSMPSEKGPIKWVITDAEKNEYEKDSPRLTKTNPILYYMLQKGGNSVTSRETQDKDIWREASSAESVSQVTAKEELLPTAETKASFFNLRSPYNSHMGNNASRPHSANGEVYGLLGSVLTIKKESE
Chain of UniProt P13533 (P13533 whole entry, looked up): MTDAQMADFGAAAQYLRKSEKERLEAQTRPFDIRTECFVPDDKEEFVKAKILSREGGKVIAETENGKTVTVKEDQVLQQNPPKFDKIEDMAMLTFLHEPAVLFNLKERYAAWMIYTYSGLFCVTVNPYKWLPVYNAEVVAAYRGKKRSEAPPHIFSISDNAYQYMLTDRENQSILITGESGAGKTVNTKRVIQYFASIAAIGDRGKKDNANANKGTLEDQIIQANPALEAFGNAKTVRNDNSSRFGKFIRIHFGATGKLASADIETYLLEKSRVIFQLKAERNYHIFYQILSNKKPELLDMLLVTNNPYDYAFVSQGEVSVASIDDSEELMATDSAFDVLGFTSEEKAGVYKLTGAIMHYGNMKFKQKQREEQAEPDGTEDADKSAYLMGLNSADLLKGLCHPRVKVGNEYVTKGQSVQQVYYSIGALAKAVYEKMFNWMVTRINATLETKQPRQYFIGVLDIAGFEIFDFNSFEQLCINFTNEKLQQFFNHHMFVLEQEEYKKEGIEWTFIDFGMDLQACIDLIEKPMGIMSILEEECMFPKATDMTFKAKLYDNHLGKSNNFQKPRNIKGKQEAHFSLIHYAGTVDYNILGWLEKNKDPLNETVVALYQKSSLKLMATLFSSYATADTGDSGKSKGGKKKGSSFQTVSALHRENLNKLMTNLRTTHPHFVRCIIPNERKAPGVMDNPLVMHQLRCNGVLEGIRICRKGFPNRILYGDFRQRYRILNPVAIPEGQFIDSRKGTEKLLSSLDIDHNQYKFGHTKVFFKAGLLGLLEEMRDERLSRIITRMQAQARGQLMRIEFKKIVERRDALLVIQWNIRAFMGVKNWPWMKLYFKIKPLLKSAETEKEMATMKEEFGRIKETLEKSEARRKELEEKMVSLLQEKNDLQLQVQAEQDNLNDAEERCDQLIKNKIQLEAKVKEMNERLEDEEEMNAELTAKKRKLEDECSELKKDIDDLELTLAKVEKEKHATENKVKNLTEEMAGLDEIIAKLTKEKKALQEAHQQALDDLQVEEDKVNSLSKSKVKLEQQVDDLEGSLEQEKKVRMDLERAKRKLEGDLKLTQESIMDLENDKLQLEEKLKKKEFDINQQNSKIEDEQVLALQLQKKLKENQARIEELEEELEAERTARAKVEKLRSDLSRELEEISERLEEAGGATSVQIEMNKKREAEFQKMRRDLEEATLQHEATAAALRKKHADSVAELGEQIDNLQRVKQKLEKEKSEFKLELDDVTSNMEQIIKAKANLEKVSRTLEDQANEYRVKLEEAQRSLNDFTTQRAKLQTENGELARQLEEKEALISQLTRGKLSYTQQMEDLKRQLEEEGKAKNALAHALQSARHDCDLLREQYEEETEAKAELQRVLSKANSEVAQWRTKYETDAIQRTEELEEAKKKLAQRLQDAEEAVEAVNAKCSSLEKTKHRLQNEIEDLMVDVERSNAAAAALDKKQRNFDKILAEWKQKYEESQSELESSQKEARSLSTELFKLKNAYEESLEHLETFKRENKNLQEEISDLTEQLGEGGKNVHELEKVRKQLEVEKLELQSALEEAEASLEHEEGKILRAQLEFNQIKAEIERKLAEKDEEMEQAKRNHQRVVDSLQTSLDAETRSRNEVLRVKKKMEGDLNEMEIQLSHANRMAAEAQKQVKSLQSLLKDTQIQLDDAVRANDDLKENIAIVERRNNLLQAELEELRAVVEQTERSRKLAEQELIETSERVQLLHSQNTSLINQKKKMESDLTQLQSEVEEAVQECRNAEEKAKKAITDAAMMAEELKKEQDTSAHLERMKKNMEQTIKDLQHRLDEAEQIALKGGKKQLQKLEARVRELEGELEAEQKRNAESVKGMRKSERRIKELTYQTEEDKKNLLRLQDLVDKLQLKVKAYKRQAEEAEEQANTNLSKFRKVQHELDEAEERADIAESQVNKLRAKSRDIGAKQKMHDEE
Chain of UniProt P53370 (P53370 whole entry, looked up): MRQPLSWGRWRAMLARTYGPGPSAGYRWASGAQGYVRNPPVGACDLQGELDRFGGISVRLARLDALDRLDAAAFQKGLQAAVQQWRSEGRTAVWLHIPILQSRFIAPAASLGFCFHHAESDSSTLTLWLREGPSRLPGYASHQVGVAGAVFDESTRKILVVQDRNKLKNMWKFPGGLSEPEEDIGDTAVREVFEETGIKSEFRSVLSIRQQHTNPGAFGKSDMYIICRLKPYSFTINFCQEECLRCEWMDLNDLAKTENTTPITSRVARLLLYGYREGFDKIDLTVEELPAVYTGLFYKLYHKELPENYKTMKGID

Row | Target | log2 fold change [1] | log2 fold change (encorafenib) | log2 fold change [2] | log2 fold change [3] | log2 fold change (barasertib) | log2 fold change (volasertib) | log2 fold change [4] | log2 fold change [5] | log2 fold change [6] | log2 fold change (saracatinib) | log2 fold change (sotrastaurin) | log2 fold change (alvocidib) | log2 fold change (Tubastatin A) | log2 fold change [7] | log2 fold change [8] | log2 fold change (alisertib) | log2 fold change [9] | log2 fold change (gefitinib) | log2 fold change (vemurafenib) | log2 fold change (defactinib)
1 | ORC1 (UniProt Q13415) | 0.185 | 0.018 | -0.188 | – | – | – | – | – | – | – | – | – | – | – | – | – | – | – | – | –
2 | NRIP1 (UniProt P48552) | – | – | – | 0.024 | 0.076 | -0.055 | -0.124 | -0.651 (active) | 0.17 | -0.071 | -0.074 | -0.145 | 0.001 | -0.096 | 0.291 | -0.21 | 0.04 | -0.011 | – | –
3 | NUMB isoform 2 (UniProt P49757) | – | – | – | – | – | – | -0.146 | – | – | -0.04 | – | – | -0.112 | – | 0.158 | 0.092 | – | -0.277 | – | –
4 | PAGE2B (UniProt Q5JRK9) | -0.027 | 0.089 | -0.001 | -0.056 | – | -0.013 | -0.008 | -0.034 | -0.239 | 0.176 | 0.05 | 0.059 | 0.175 | 0.097 | 0.072 | 0.053 | -0.091 | -0.051 | 0.008 | 0.253
5 | MYH6 (UniProt P13533) | 0.215 | -0.048 | 0.082 | -0.081 | 0.006 | 0.084 | -0.137 | – | – | – | -0.017 | – | 0.142 | -0.06 | – | – | 0.206 | – | – | –
6 | NUDT6 (UniProt P53370) | 0.091 | -0.021 | -0.015 | – | – | – | -0.085 | – | – | 0.05 | -0.033 | – | 0.042 | 0.154 | -0.024 | – | – | – | 0.022 | -0.002
7 | NR2C2 isoform 2 (UniProt P49116) | -0.091 | -0.002 | -0.022 | 0.049 | 0.017 | -0.001 | 0.003 | 0.075 | -0.074 | -0.058 | 0.002 | 0.075 | -0.045 | -0.03 | 0.1 | – | -0.002 | – | -0.087 | 0.058
8 | NSUN7 (UniProt Q8NE18) | -0.016 | 0.21 | -0.026 | -0.046 | -0.084 | 0.077 | -0.049 | -0.039 | -0.032 | – | 0.017 | -0.191 | 0.176 | -0.001 | – | – | -0.006 | – | -0.098 | -0.035
9 | NUB1 (UniProt H7C5N1) | – | – | – | – | – | – | 0.312 | – | – | – | – | – | 0.209 | – | – | – | – | – | – | –
10 | MYO9A isoform 4 (UniProt B2RTY4) | – | – | – | 0.023 | 0.053 | -0.028 | -0.019 | -0.021 | 0.002 | -0.068 | 0.093 | 0.034 | -0.077 | -0.013 | 0.015 | -0.035 | 0.04 | 0.009 | 0.248 (active) | -0.026
11 | ORC3 (UniProt Q9UBD5) | – | – | – | -0.16 | – | 0.003 | – | 0.185 | -0.06 | – | – | 0.16 | – | – | – | -0.035 | 0 | 0.105 | – | –
12 | NTMT1 (UniProt S4R338) | – | – | – | 0.043 | – | -0.002 | – | – | – | – | – | – | – | – | – | – | 0.045 | – | – | –
13 | NR2F2 (UniProt P24468) | – | – | – | -0.081 | 0.01 | -0.146 | -0.028 | 0.005 | -0.216 | 0.014 | 0.013 | -0.053 | -0.154 | 0.056 | -0.047 | 0.072 | 0.012 | -0.077 | – | –
